# Reference: PubChem BioAssay (EPA / NIEHS)
# Active and inactive are the calls of the source. Rule for the calls: active = hit-call score of the fitted dose curve at least 0.9, where 1 is the maximum; inactive = score below 0.9.
# Experiment: APR_HepG2_CellLoss_72hr: Apredica 72-hour HepG2 Assay for Cell Loss (AID 2282915)
# Settings: high-content imaging
# Outline: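 Cell number comes from Hoechst 33342-labelled nuclei, imaged at 20x after 3.7% formaldehyde fixation. Dosing was 0.39–200 uM, ten concentrations in duplicate, 0.5% DMSO final, for 72 h. Bidirectional fit relative to DMSO baseline.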
SMILES,outcome,AC50
OCCO,inactive,
Cc1cc(F)ccc1-c1cc(N2CC[C@@H](O)[C@H]2CO)ncc1N(C)C(=O)C(C)(C)c1cc(C(F)(F)F)cc(C(F)(F)F)c1,,64.7 µM (active)
CC(O)CC(C)(C)O (configuration not stated),,70.6 µM (active)
CC1(C)NC(=O)N(c2ccc([N+](=O)[O-])c(C(F)(F)F)c2)C1=O,,38.6 µM (active)
CCCCOC(=O)c1ccc(O)cc1,inactive,
Oc1ccccc1,inactive,
CC(C)(C)c1cc(/C=C2\SC(N)=NC2=O)cc(C(C)(C)C)c1O,,32.4 µM (active)
O=C=NCCCCCCN=C=O,inactive,
NCc1cccc(C2CCN(C(=O)c3ccc(C#Cc4ccccc4F)o3)CC2)c1,,15.5 µM (active)
CN(C)C(=O)C1(N2CCCCC2)CCN(CC[C@@]2(c3ccc(Cl)c(Cl)c3)CN(C(=O)c3ccccc3)CCO2)CC1,,11.4 µM (active)
Cc1occc1C(=O)Nc1ccc(C(=O)N2CCC(F)(F)/C(=C\C(=O)N3CCC(N4CCCCC4)CC3)c3ccccc32)cc1,,12.3 µM (active)
C[C@]12CC[C@@H]3c4ccc(O)cc4CC[C@H]3[C@@H]1CCC2=O,inactive,
COc1cc(C(=O)NC2CCN(C)CC2)ccc1Nc1ncc2c(n1)N(C1CCCC1)CC(F)(F)C(=O)N2C,inactive,
O=C(O)Cc1cc(I)c(Oc2ccc(O)c(I)c2)c(I)c1,inactive,
Cc1oc2c(NC(=O)c3c(Cl)cccc3Cl)cccc2c1C(C)(C)O,inactive,
O=CCCCC=O,inactive,
CC[C@H](NC(=O)c1cc(F)ccc1NS(=O)(=O)c1cccc2cccnc12)c1ccccc1,,78.4 µM (active)
